Four compounds from PubChem BioAssay can be followed below.

Assay [1] in a line: stimulators of nuclear beta-catenin in C2C12, primary screen, imaging, WNT3A-conditioned medium, mouse C2C12, NPC library (AID 1117326; in the data active means nuclear beta-catenin stimulation mostly above about 4.2%, no sharp cut-off; inactive means mostly below about 10%). Conditions: stronger effect = higher value.
Assay [2] in a line: stimulators of insulin release from INS-1E, primary screen, cell-based, 5 mM glucose, NPC library (AID 1117329;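 active means compound raises insulin release from rat beta cells at 5 mM glucose, no numeric limit stated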). Particulars: rat INS-1E insulin secretion, at 10 µM, stronger effect = higher value.
The nature of assay [3]: growth inhibition of GSK3B-pretreated HCT116 cells – cell-based, CellTiter-Glo, 0.2 to 20 µM (AID 1117336;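 active means compounds lowering colon cancer cell viability after pretreatment blocking the GSK3B kinase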). Particulars: HCT116 viability after GSK3B inhibitor, at 20 µM, stronger effect = higher value.
The nature of assay [4]: inhibition of endothelial tube formation, primary screen, imaging, VEGF stimulated, CD31 staining, tube area, NPC library (AID 1117340;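 active means compound that reduces growth-factor-driven endothelial tube area in a mixed cell culture, no cutoff stated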). Conditions: VEGF-stimulated ADSC/ECFC co-culture, at 10 µM, stronger effect = higher value.
Assay [5] is described as follows: glucagon-like peptide 1 release enhancers, primary assay, NCI-H716 cell line, NPC library (AID 1117341;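 active means compound raises GLP1 secretion from the human gut endocrine cells, with no numeric limit stated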). Particulars: NCI-H716 cells, at 10 µM, stronger effect = higher value.
The nature of assay [6]: HCT116 colon cancer cell growth inhibition, primary screen, CellTiter-Glo luminescence, NPC library (AID 1117342;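 active means compounds that lower survival of HCT116 colon cancer cells in the luminescence readout, no numeric limit stated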). Particulars: at 20 µM (top of the series).
Assay [7] in a line: CellTiter-Glo luminescent readout of SW480 viability loss, NPC library primary (AID 1117343;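 active means compounds that lower viability of the colon cancer cells in the luminescence readout, with no numeric limit stated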). Conditions: CellTiter-Glo luminescence; at 20 µM (top of the series).
Assay [8] can be described thus: decreased DLD-1 cellular survival, CellTiter-Glo luminescent readout, NPC compound collection, primary HTS (AID 1117346;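 active means compounds that lower survival of DLD-1 colon cancer cells in the luminescence readout, no cutoff given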). Conditions: DLD-1 viability, CellTiter-Glo luminescence; at 20 µM (top of the series).
Assay [9] has as its target 6-phosphogluconate dehydrogenase, decarboxylating (Homo sapiens) (UniProt P52209). Kind of assay: 6PGD enzyme inhibitors, primary screen, biochemical, human, recombinant enzyme, NADPH absorbance (AID 1159550;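 active means at least 20% inhibition of 6-phosphogluconate dehydrogenase activity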). Particulars: recombinant 6PGD, NADPH absorbance 341 nm; at 10 µM; stronger effect = higher value.
Assay [10] deals with Aerobactin synthetase IucA (Klebsiella pneumoniae hvKP1). Kind of assay: Biochemical IucA enzyme inhibition primary screen of the Spectrum library (AID 1346200; call rule not given here;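 further: 100% = wells without compound and 0% = wells lacking enzyme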). Conditions: malachite green pyrophosphate, A620, at 8 µM, stronger effect = lower value.
The target in assay [11] is Mitogen-activated protein kinase 7 (Homo sapiens) (UniProt Q13164). The assay can be described thus: ERK5 transactivation activators in reporter cells, primary screen, cell-based, HTS (AID 1508626;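 active means luciferase signal above three times the same-plate solvent-only control wells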;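 further: luciferase driven by Gal4-ERK5 fusion binding five Gal4 sites before minimal TATA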). Conditions: HeLa Gal4-ERK5 transactivation, 18 h, at 5 µM, stronger effect = higher value.
Chain of Mitogen-activated protein kinase 7 (Homo sapiens) (Q13164 whole entry, looked up, the tested form may be a part): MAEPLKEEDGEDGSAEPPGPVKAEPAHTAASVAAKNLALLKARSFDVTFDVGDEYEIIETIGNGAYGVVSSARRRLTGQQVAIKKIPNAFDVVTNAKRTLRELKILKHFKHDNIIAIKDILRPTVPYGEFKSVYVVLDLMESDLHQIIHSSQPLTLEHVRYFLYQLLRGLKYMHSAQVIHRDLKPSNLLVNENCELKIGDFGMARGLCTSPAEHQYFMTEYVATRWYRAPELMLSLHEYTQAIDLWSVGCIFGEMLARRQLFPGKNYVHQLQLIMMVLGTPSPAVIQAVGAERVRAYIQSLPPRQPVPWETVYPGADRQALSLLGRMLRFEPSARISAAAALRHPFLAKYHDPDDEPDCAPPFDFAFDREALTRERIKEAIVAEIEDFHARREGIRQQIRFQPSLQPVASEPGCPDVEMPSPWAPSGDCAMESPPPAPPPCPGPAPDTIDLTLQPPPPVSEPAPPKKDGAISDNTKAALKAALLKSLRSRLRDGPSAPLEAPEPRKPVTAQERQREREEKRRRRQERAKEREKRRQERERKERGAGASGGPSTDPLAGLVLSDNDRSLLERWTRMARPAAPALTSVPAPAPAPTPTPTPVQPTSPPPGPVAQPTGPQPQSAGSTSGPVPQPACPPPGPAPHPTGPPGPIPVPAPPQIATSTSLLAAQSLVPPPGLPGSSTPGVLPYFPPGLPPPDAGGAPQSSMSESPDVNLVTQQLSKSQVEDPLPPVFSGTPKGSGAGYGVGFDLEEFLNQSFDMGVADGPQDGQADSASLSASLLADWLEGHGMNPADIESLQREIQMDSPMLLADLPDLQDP
A short description of assay [12]: suppressors of polyQ aggregation in yeast, 75Q-TubU reporter (AID 1593). Particulars: Yeast 75Q polyglutamine aggregation reporter.
Assay [13] is described as follows: inhibitors of mitochondrial cytochrome c release, biochemical, purified mitochondria (AID 1603).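 Further: mouse liver mitochondria challenged with calcium chloride; signal normalized to the plate average as 100%.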 Particulars: stronger effect = lower value.
Assay [14] is described as follows: inhibitors of polyQ protein aggregation (AID 1604). Conditions: polyglutamine-induced protein aggregation inhibition assay; stronger effect = higher value; tested at 2.5 µM.
Assay [15] in a line: liver-stage malaria parasite growth inhibition, primary screen, cell-based, HepG2, luciferase luminescence, HepG2 viability (AID 624349).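 Further: 100% = mean of DMSO negative control wells on the same plate.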 Conditions: P. berghei liver stage in HepG2, luciferase luminescence, concentration not given here; parasite load remaining: stronger effect = lower value; viability: measured here: HepG2 viability without parasites.
The nature of assay [16]: differential killing of epithelial or mesenchymal cells, primary screen, imaging, PC-3E GFP, TEM4-18 mCherry, co-culture (AID 1345086;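 active means compounds killing one labelled cell type while sparing the other, by normalised counts and ratio limits, not self-fluorescent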;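 on all read-outs here: cells exposed to compound for 72 h before imaging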;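 on red/green cell ratio (normalised): normalised mesenchymal count divided by normalised epithelial count so high means epithelial killing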). Conditions: imaging cell counts, at 1 µM; for red/green cell ratio (normalised): actives lie on both sides.
Assay [17] is described as follows: sensitizers of A549 cells to miR-34 induction, primary screen, imaging, A549 dox-inducible miR-34, nuclei and caspase counts (AID 1347080;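 active means compounds whose cell count with miR-34 switched on is under 0.7 times the count with it off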). Conditions: A549 miR-34 inducible, Hoechst nuclei count, 48 h.
A short description of assay [18]: survival rescue of mitochondrial mutant cells in low glucose, primary screen, MELAS cybrids, Rieske KO mouse fibroblasts, CellTiter-Glo (AID 1508586;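 active means mean z-score across replicates of 1.96 or higher in either the MELAS or the Rieske mutant cell line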;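 further: z relative to plate mean and SD of compound and empty wells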).
In assay [19] the target is NAD(+) hydrolase SARM1 (Homo sapiens) (UniProt Q6SZW1). Kind of assay: SARM1 TIR NADase inhibitors, cell lysate, NAD-Glo luminescence (AID 1508614;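 active means compound whose remaining NAD level is above about 45 nM, limit read from the data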). Particulars: SAM-TIR HEK293T lysate NADase, at 1 µM, stronger effect = higher value.
Chain of NAD(+) hydrolase SARM1 (Homo sapiens) (Q6SZW1 whole entry, looked up): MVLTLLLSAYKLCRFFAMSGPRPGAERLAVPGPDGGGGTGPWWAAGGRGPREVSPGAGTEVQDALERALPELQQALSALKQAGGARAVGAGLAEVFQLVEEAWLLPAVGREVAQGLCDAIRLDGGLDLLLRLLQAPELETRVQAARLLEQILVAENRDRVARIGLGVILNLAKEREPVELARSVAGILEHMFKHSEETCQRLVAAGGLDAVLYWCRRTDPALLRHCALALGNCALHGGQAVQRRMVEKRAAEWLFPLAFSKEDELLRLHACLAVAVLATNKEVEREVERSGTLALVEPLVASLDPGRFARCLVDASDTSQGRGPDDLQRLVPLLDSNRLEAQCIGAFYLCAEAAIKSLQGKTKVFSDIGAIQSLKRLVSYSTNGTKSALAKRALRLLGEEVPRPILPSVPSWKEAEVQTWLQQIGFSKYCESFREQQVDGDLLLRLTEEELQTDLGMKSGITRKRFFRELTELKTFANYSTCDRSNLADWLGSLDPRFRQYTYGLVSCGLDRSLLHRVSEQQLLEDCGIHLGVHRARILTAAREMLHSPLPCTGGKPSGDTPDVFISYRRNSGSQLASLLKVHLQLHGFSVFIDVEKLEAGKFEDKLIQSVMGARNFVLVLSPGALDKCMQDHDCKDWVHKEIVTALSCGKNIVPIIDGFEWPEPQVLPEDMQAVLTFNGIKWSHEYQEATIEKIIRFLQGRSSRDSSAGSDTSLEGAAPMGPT
Assay [20] is described as follows: viability rescue of complex I mutant cybrids, primary screen, cell-based, galactose medium, ATP luminescence (AID 1645843;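 active means z-score of at least 1.8 in each of two replicates, scored against plate mean and spread of sample wells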;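 further: positive z means more ATP and so rescue of galactose-driven cybrid death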). Conditions: complex I mutant cybrid cells, 72 h, stronger effect = higher value.
[21] abbreviates: measured here: epithelial PC-3E GFP cell survival.
[22] abbreviates: measured here: mesenchymal TEM4-18 mCherry cell survival.
Setting [23] is: measured here: relative caspase fold change +Dox/-Dox.
[24] abbreviates: measured here: total cells with miR-34 induction, stronger effect = lower value.
Where [25] appears, read: measured here: total cells without miR-34 induction.
The mark [26] stands for this setting: MELAS cybrid survival, CellTiter-Glo 48 h, stronger effect = higher value.
[27] abbreviates: Rieske KO mouse fibroblast survival, CellTiter-Glo 72 h.

Values joined by “and” are separate entries in the source; they are usually repeats but may differ in a detail not shown here. Equal entries are not always repeated. Active and inactive are the calls of the source. Unless noted, no stated cut-off is given here; in the data, active means parasite load remaining mostly below about 12% (no sharp cut-off); inactive means mostly above about 10%.

Chain of 6-phosphogluconate dehydrogenase, decarboxylating (Homo sapiens) (P52209 whole entry, looked up): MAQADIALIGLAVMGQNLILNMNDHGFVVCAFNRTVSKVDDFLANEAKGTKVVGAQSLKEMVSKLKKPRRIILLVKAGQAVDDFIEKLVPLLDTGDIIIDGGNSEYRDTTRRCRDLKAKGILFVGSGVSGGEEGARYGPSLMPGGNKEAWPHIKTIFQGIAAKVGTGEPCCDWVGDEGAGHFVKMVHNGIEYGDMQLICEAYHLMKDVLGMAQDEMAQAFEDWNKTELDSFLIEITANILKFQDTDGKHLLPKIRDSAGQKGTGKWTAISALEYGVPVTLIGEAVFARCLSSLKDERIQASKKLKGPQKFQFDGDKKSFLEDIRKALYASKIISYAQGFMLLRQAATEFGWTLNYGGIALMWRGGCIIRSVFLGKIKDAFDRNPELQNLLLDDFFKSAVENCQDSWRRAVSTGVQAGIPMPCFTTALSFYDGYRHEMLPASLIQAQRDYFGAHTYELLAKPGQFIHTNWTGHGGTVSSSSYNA

As to `CCNc1nc(Cl)nc(NCC)n1`, the nuclear beta-catenin stimulation in [1] (at 10 µM) is 0.8% (inactive); in assay [1] (stimulation, at 2 µM), 2.2%. The insulin secretion stimulation in assay [2] is -1.4% (inactive). Moreover, in assay [3], the viability decrease was -15.2% (inactive). Besides, in [4], the tube area decrease was 8.9% (inactive). Further, the GLP1 secretion stimulation in assay [5] was 1.7% (inactive). Also, the inhibition of viability in assay [6] is 3.93% (inactive). The values for the viability decrease (inhibition) in [7] and in [8] were -14.9% (inactive) and -16.6% (inactive), respectively. Moreover, the inhibition in assay [9] is 4.55% (inactive). Moreover, in assay [10], the activity remaining is 94.3% (inactive). Besides, the luciferase signal in [11] is 52 AU (inactive).

In assay [12], `CC(C)(C)NCC(O)c1cc(Cl)c(N)c(Cl)c1` (stereo unspecified) yielded a score of 1.52. Also, the cytochrome c release ratio in assay [13] was 1.06. Also, in assay [14], the inhibition of aggregation was found to be 29.4%. Moreover, the parasite load remaining in [15] was 72.5% (inactive) and 86% (inactive) and 37.5% (inactive). For the same compound, the viability in assay [15] is 109% and 74.6% and 102%. In addition, the nuclear beta-catenin stimulation was 0% (inactive) in assay [1] (at 10 µM) and 1.4% in assay [1] (stimulation, at 2 µM). For the same compound, the insulin secretion stimulation in [2] is 3.8% (inactive). The viability decrease in [3] was -1.4% (inactive). Further, the tube area decrease in assay [4] was 13.7% (inactive). The GLP1 secretion stimulation in assay [5] is 0.6% (inactive). In assay [6], the inhibition of viability was 24.9% (inactive). For the same compound, the results for the viability decrease (inhibition) in assay [7] and in assay [8] were 15.4% (inactive) and 10.4% (inactive), respectively. For the same compound, in [9], the inhibition is -5.11% (inactive). The red/green cell ratio (normalised) in assay [16] is 1.04 (inactive). The normalised cell number worked out at 1.05 in assay [16] (setting [21]) and 1.09 in assay [16] (setting [22]). In [10], the activity remaining is 115% (inactive). The fold change is 0.844 (inactive) and 0.889 (inactive) in [17] (stronger effect = lower value); 1.23 and 1.3 in [17] (setting [23]). In addition, the cell count is 8390 and 9780 in [17] (setting [24]); 9940 and 11000 in assay [17] (setting [25]). The z-score in assay [18] (setting [26]) was 0.503 (inactive) and 0.285 (inactive); in [18] (setting [27]), 0.0878 and 0.551; in assay [20], 0.41 (inactive). Moreover, the remaining NAD in [19] is 10 nM (inactive). Also, the luciferase signal in assay [11] was 44 AU (inactive).

As to `COc1ccccc1N1CCNCC1`, the nuclear beta-catenin stimulation in assay [1] (at 10 µM) was 0.2% (inactive); in [1] (stimulation, at 2 µM), -0.4%. In [2], the insulin secretion stimulation was -0.2% (inactive). For the same compound, in assay [3], the viability decrease is -7.7% (inactive). For the same compound, the tube area decrease in [4] was 7.7% (inactive). In addition, the GLP1 secretion stimulation in assay [5] is -2.3% (inactive). In addition, the inhibition of viability in assay [6] was -22.5% (inactive). Further, the viability decrease (inhibition) in assay [7] was 106% (active); in assay [8] it was -1.65% (inactive). For the same compound, the inhibition in assay [9] is -1.05% (inactive). For the same compound, the red/green cell ratio (normalised) in assay [16] is 0.87 (inactive). The normalised cell number in assay [16] (setting [21]) worked out at 1.09; in assay [16] (setting [22]) it was 0.94. Moreover, the activity remaining in assay [10] is 95.5% (inactive). For the same compound, the fold change is 0.98 (inactive) in assay [17] (stronger effect = lower value) and 1.58 in [17] (setting [23]). Further, the values for the cell count in assay [17] (setting [24]) and in [17] (setting [25]) were 9780 and 9980, respectively. For the same compound, the z-score in assay [20] was 1.06 (inactive).

As for `Clc1ccc(CSC(Cn2ccnc2)c2ccc(Cl)cc2Cl)cc1` (stereo unspecified), the score in assay [12] came to 0.02. Also, in assay [13], the cytochrome c release ratio was determined as 1.53. Also, in assay [14], the inhibition of aggregation was 26.4%. Moreover, the parasite load remaining in [15] is 45.1% (inactive) and 43.8% (inactive) and 9.3% (inactive). The viability in assay [15] is 77.3% and 59.6% and 86.4%. The nuclear beta-catenin stimulation in assay [1] (at 10 µM) is 4.8% (inactive); in assay [1] (stimulation, at 2 µM), 1.5%. For the same compound, the insulin secretion stimulation in assay [2] was 2.6% (inactive). Further, in assay [3], the viability decrease was 101% (active). In addition, in [4], the tube area decrease was 110% (active). Besides, the GLP1 secretion stimulation in assay [5] is 45.8% (active). For the same compound, in assay [6], the inhibition of viability is 102% (active). Besides, the viability decrease (inhibition) in assay [7] is 141% (active); in assay [8], 104% (active). Besides, in assay [9], the inhibition is 1.36% (inactive). The red/green cell ratio (normalised) in assay [16] was 0.91 (inactive). The normalised cell number was 1.1 in assay [16] (setting [21]) and 1 in assay [16] (setting [22]). Moreover, in assay [10], the activity remaining was 106% (inactive). The fold change in assay [17] (stronger effect = lower value) was 0.925 (inactive) and 0.946 (inactive) and 1.1 (inactive); in assay [17] (setting [23]), 1.29 and 0.637 and 1.2. The cell count in assay [17] (setting [24]) is 6020 and 7170 and 8360; in [17] (setting [25]) it was 6500 and 7580 and 7600. Besides, the z-score is -0.246 (inactive) and 0.0301 (inactive) in assay [18] (setting [26]); -0.177 and -0.00115 in assay [18] (setting [27]). In addition, the remaining NAD in assay [19] is 10 nM (inactive). The luciferase signal in assay [11] was 44 AU (inactive).
